# Experimental data reported in PubChem BioAssay AID720708 (National Center for Advancing Translational Sciences (NCATS), 2013).
# In all, about 360,000 compounds went through this assay and about 660 (0.18%) were called active. Inconclusive results (about 2%) are left out. The call rests on the fitted dose curve; in most records, active means well fitted inhibition curve with a large enough effect; inconclusive means small, poorly fitted or top-dose-only effect; inactive means no such curve, though single readings can be large or run the other way. What follows is part of a selection rich in actives, with near analogues and random picks from the rest. Entries that show only a call come without a potency.
# Molecular target: Rap guanine nucleotide exchange factor 4 (Homo sapiens) (UniProt Q8WZA2)
# Test: qHTS for Antagonist of cAMP-regulated guanine nucleotide exchange factor 2 (EPAC2): primary screen; further: nearly all actives have a fitted effect of over 45% in size
# Settings: EPAC2 GEF exchange of Rap1B-BODIPY-GDP, fluorescence; series mostly up to 114 µM
# Description: In multi-cellular eukaryotic organisms, the effects of cAMP are transduced by two ubiquitously-expressed intracellular cAMP receptors, the classic protein kinase A/cAMP-dependent protein kinase (PKA/cAPK) and the more recently discovered exchange protein directly activated by cAMP/cAMP-regulated guanine nucleotide exchange factor (EPAC/cAMP-GEF). Both PKA and EPAC are ubiquitously expressed in all tissues, and an increase in intracellular cAMP levels will lead to the activation of both PKA and EPAC. Therefore, careful dissections of the individual role and relative contribution of EPAC and PKA within the overall cAMP signaling in various model systems are critical for further elucidating the mechanism of cAMP signaling. To date no EPAC-specific antagonists and agonist, as well as isoform-specific agonists have been reported, and developing EPAC-specific pharmacological probes to determine the physiological functions that EPAC play in the overall cAMP-mediated signaling remains a major challenge within the research field. Furthermore, identified regulators of EPAC may lead to new mechanism-based therapeutic strategies specifically targeting the EPAC / cAMP-signaling components as EPAC has been implicated to play important roles in major human pathological conditions such as diabetes, heart disease, and cancer.
# This qHTS will be used to screen the Molecular Libraries Small Molecule Repository (MLSMR) as a concentration-titration series using the NCGC unique quantitative screening (qHTS) platform to find inhibitors for EPAC2. In addition, this assay will also be used as a counterscreen for the EPAC1 qHTS. This fluorescent based assay is developed and validated for EPAC2 that measures exchange using EPAC effector Rap1 complex with BODIPY-GDP, a GDP analog with a tethered fluorophores. Inhibitors are identified by monitoring the change in fluorescence signal as the exchanged free BODIPY-GDP has a reduced fluorescence compared to Rap1-bound BODIPY-GDP. Decrease in signal (inhibition) is the desired outcome for the EPAC2 antagonist while no activity in this assay is desired for the EPAC1 antagonist counterscreen.
# NIH Chemical Genomics Center [NCGC]
# NIH Molecular Libraries Probe Centers Network [MLPCN]
# Assay Submitter (PI): Xiaodong Cheng, The University of Texas, Medical Branch
# Briefly, three uL of reagents (100 nM EPAC2, 250 nM RAP1B-BODIPY-GDP, 50 uM GDP) were dispensed into a 1536-well Greiner black solid-bottom medium binding assay plate. Controls and test compounds (23 nL) were transferred to the plate via a Kalypsys pin tool equipped with a 1536-pin array. The plates were centrifuged at 1,000 rpm for 15 seconds followed by 5 minute incubation at room temperature. The assay plates were read at 5 minute intervals for 30 minutes in the ViewLux plate reader using 480nm excitation and 540nm emission filters. The results were normalized to the agonist positive control ATA and DMSO.
# Potency means the concentration at half of the fitted maximal effect.
# Chain of Rap guanine nucleotide exchange factor 4 (Homo sapiens) (Q8WZA2 whole entry, looked up): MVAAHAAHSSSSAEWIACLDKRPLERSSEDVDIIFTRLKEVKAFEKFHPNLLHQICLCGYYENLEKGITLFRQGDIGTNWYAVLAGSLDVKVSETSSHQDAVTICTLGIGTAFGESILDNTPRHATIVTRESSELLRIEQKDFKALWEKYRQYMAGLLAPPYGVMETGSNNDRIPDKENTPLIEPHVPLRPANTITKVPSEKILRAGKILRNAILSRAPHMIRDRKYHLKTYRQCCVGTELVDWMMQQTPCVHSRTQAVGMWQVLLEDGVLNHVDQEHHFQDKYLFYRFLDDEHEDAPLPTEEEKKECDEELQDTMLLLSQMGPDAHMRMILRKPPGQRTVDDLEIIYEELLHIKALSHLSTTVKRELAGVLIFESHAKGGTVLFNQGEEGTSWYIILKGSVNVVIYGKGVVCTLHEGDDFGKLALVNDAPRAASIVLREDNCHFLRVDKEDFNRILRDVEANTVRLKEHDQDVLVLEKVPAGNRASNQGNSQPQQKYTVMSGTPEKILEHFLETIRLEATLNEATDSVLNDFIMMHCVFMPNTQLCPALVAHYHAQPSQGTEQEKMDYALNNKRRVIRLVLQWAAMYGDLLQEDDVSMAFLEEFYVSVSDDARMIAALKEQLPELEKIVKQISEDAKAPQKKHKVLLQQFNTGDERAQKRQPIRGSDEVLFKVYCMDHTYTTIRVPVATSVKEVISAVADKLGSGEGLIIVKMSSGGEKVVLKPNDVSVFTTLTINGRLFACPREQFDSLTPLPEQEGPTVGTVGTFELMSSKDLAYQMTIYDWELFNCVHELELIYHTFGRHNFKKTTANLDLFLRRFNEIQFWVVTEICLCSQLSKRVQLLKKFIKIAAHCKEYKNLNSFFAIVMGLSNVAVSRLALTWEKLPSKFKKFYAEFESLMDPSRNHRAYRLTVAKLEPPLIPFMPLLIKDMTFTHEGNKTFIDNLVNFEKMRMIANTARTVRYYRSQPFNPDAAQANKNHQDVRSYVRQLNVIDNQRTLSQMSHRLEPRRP
row,SMILES,Potency
1,CCCN1CC=C2C(C#N)=C(N)C(C#N)(C#N)C(c3cc(OC)ccc3OC)C2C1 (stereo not given),39.8 µM (active)
2,CC(=O)NNC(=O)c1csc(Cc2c(Cl)sc3ccc(Cl)cc23)n1,inactive
3,COc1cccc(C2CC(c3cccs3)=NN2C(=O)CSC2=NCCS2)c1OC (stereo not given),inactive
4,CC(=O)Nc1ccc(SC[C@H](Cc2ccccc2)N2CC[C@@H](C)CCC2=O)cc1,inactive
5,COc1ccc(C2CC(c3cccs3)=Nc3ccccc3S2)cc1OC (stereo not given),inactive
6,CCN(CC)S(=O)(=O)c1cc([N+](=O)[O-])ccc1NNC(=O)Nc1ccccc1,inactive
7,Cn1nnnc1SCC(=O)NNC(=O)c1ccc(Br)cc1,inactive
8,C#CCOCCOCCOCCNc1nc(N2CCN(C(=O)CCCCCCCCCCNC(=O)[C@H](CCCCN)n3cc(C)nn3)CC2)nc(N2CCN(C(=O)CCCCCCCCCCNC(=O)[C@H](CO)n3cc(CCCSC)nn3)CC2)n1,50.1 µM (active)
9,CCC(=O)N1CCc2cc(S(=O)(=O)NC(C(=O)N3CCc4ccccc4C3)C(C)C)ccc21 (stereo not given),inactive
10,NC(Cc1ccccc1)c1csc(Nc2cc(Oc3ccccc3)ncn2)n1 (stereo not given),inactive
11,CCOCCCNC(=O)Cc1cc(=O)[nH]c(=O)[nH]1,inactive
12,O=C1OCCOC2CCCc3oc(-c4ccccc4)c1c32 (stereo not given),inactive
13,CC(=O)NCCC(=O)Nc1nc(C)c(Cc2ccc3c(c2)OCO3)s1,inactive
14,CCCCNC(=O)OC(C)CNC(=O)OC (stereo not given),inactive
15,c1ccc(-c2ccnc3nc(-n4cccc4)nn23)cc1,inactive
16,COC(=O)[C@@]12C[C@@H](CC(=O)N3CCCCC3)C(=O)N(Cc3ccc4c(c3)OCO4)C1=CCC(C)(C)C2,inactive
17,COc1ccc(NC(=O)C(c2ccncc2)n2c(=O)c(-c3cc4ccccc4[nH]3)nc3ccccc32)cc1 (stereo not given),inactive
18,COc1ccccc1N1CCN(C(=O)c2cc(=O)c3cc(C)cc(C)c3o2)CC1,inactive
19,COC(=O)Cn1c(=NC(=O)c2cc(OC)c(OC)c(OC)c2)sc2cc(OC)ccc21,inactive
20,COC(=O)[C@]12CCCCC=C1N(Cc1ccccc1)C(=O)[C@H](CC(=O)NCc1ccc(C)o1)C2,inactive
21,COC(=O)[C@@]12C[C@@H](CC(=O)NCCCCc3ccccc3)C(=O)N(CCc3ccc(OC)c(OC)c3)C1=CCC(C)(C)C2,inactive
22,CCCc1nn2c(=O)cc(CSCC(=O)Nc3cccc(C)c3)nc2s1,inactive
23,O=C(c1cc(S(=O)(=O)N2CCOCC2)ccc1Cl)N1CCOCC1,inactive
24,O=C(NCc1ccco1)c1cccc(-c2ccc3nncn3c2)c1,inactive
25,CCOC(=O)[C@]12CCCC=C1N(Cc1ccc(Cl)cc1Cl)C(=O)[C@H](CC(=O)N1CCCCC1)C2,inactive

row,SMILES,Potency
1,COC(=O)c1ccccc1OCC(=O)N1CCN(c2ccc(Cl)cc2)CC1,inactive
2,C/C(=N\NC(=O)c1cccnc1)c1ccc(-n2ccnc2)cc1,inactive
3,O=C1Nc2ccccc2-n2nnnc2C1N1CCN(c2cccc(C(F)(F)F)n2)CC1 (stereo not given),inactive
4,COc1ccc(-c2c(C(C)=O)c(C)nc3sc4c(=O)n(-c5ccc(C)cc5)nnc4c23)cc1,inactive
5,O=C(OCC(=O)N1CCCCCC1)c1cnc(Cl)c(Cl)c1,inactive
6,CC(=O)Cc1nsc(NC(=O)c2ccc(Cl)cc2Cl)n1,inactive
7,COc1ccc(NC(=O)C2(C)Cc3c(-c4ccc(C(N)=O)cc4)ccnc3O2)cc1 (stereo not given),inactive
8,O=C(NC1CCCCC1)C(c1cc2ccccc2o1)n1c(=O)c(-c2ccco2)nc2ccccc21 (stereo not given),inactive
9,Nc1nc(SCC(=O)NN(c2ccccc2)c2ccccc2)n[nH]1,inactive
10,COc1cccc2c(N/N=C/c3ccco3)cc(C)nc12,12.6 µM (active)
11,CC1(C(=O)NS(=O)(=O)c2cccc(OC(F)F)c2)CCN1C(=O)COc1ccc(Cl)cc1 (stereo not given),inactive
12,COc1ccc(C2CC(=O)n3c(nc4ccccc43)S2)cc1OC (stereo not given),17.8 µM (active)
13,Cc1cc(C(=O)CC#N)c(C)n1-c1c(C)n(C)n(-c2ccccc2)c1=O,inactive
14,CCOc1ccc(CCNC(=O)C(CC)n2nc(C)n3c(cc4sccc43)c2=O)cc1OCC (stereo not given),inactive
15,O=C(c1cccc(S(=O)(=O)N2CCCC2)c1)N(Cc1ccco1)C1CCS(=O)(=O)C1 (stereo not given),inactive
16,O=C1N[C@H](Cc2ccccc2)C(=O)N[C@H]1Cc1cn(S(=O)(=O)c2ccccc2)c2ccccc12,inactive
17,NC(=O)NC(=O)C(OC(=O)CCNS(=O)(=O)c1ccccc1)c1ccccc1 (stereo not given),inactive
18,COc1ccc(Oc2cn[nH]c2-c2ccc(OC)cc2O)cc1,56.2 µM (active)
19,O=C1OCCN1C(=O)[C@H]1[C@H](c2ccc(Cl)cc2)C(c2cccc(Cl)c2)=NN1c1ccc(Br)cc1,inactive
20,Cc1cccc(NS(=O)(=O)c2ccc(C(=O)NCC(C)(C)N3CCOCC3)cc2)c1C,inactive
21,O=C1/C(=C/c2ccc(F)cc2)SC(=S)N1NS(=O)(=O)c1ccccc1,70.8 µM (active)
22,N#C[C@]1(S(=O)(=O)c2ccccc2)C[C@@H]2ON=C(c3cccc(Br)c3)[C@@H]2C1,inactive
23,Cc1cccc(C)c1NC1=NC(=S)N(c2ccc(N(C)C)cc2)C1(C)C,inactive
24,O=c1cccc(-c2ccc(Br)cc2)o1,inactive
25,CCc1c(-c2ccc(F)cc2)ncn1Cc1cccc(-c2ccccc2)c1,inactive
